Test results as given in PubChem BioAssay (NCATS).
Records with an inconclusive call do not appear. Where a call stands in place of a potency, no number is given. Unmarked numbers belong to inactive results. The source made the active and inactive calls. The call rests on the fitted dose curve; in most records, active means well fitted cell-killing curve with a large enough effect; inconclusive means small, poorly fitted or top-dose-only effect, or effect the other way; inactive means flat fitted curve, though single readings scatter.

Each compound was assayed on Tov-21-G (assay: Primary qHTS to identify gynecologic anti-cancer compounds using libraries of approved drugs and bioactive compounds (AID 1345084; further: nearly all actives have a fitted effect of over 55% in size)). Conditions: Gynecologic cancer cell panel viability, ATPlite luminescence, 48 h; series mostly up to 57.5 µM.
In short: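 48 h compound exposure at 37 C, 5% CO2; five-point qHTS. ATPlite luminescence readout of cell ATP.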
Potency means the concentration at half of the fitted maximal effect.

Compound	Potency	activity change, negative = cytotoxicity
CN1CCN(C(=O)CN[C@@H]2C[C@H]2c2ccc(OCc3ccccc3)cc2)CC1	inactive	
O=C(Nc1ccc(-n2nc(C(F)(F)F)cc2C(F)(F)F)cc1)c1ccncc1F	inactive	
COc1ccc(NC(=O)C2C[C@H](C)CC[C@H]2C(C)C)cc1 (some centres undefined)	inactive	
O=C(Nc1cc(C(F)(F)F)ccc1N1CCCCC1)c1ccncc1	inactive	
COc1cc(C2OC(c3ccc(OC)c(OC)c3)C(C)C2C)ccc1O (centres undefined)	inactive	
CC1CCC(=O)CC(SCC(O)C(=O)O)CCC(=O)O1 (centres undefined)	inactive	
O=C(Nc1ccc(C(F)(F)F)cn1)N1CCN(c2ncccc2C(F)(F)F)CC1	inactive	
COc1cc(O)cc(OC2OC(CO)C(O)C(O)C2O)c1 (centres undefined)	inactive	
CC(=O)O[C@H]1C[C@@](O)(C(C)C)[C@@H]2[C@@H](OC(=O)c3ccc(O)cc3)CC(C)=CC[C@@]12C	inactive	
COC(=O)CC[C@@H](C)C1CCC2C3CCC4C[C@H](OC(C)=O)CCC4(C)C3C[C@H](O)C21C (some centres undefined)	inactive	
C=C1CC[C@H]2C(=C)CC[C@H]3C(=C)C(=O)O[C@@H]3[C@@H]12	inactive	
COc1cccc(NCCC2(c3ccccc3)CC(C)(C)OC(C)(C)C2)c1	inactive	
COc1cc(C(=O)NCC2(N(C)C)CCCC2)cc(OC)c1OCc1ccccc1	inactive	
Cc1cnn(-c2ccccc2)c1NC(=O)COCc1ccccc1	inactive	
C=CC(C)(C)c1[nH]c2ccccc2c1C[C@@H]1NC(=O)[C@H](C)NC1=O	inactive	
O[C@@](Cc1ncc(CC2(C(F)(F)F)CC2)[nH]1)(c1ccc(-n2cccn2)cc1)C(F)(F)F	inactive	
CC1(C)CCC2(C(=O)OC3OC(COC4OC(CO)C(O)C(O)C4O)C(O)C(O)C3O)CCC3(C)C(=CCC4C5(C)CCC(OC6OCC(O)C(O)C6O)C(C)(C)C5CCC43C)C2C1O (centres undefined)		0.233% [at 11.6 µM]
C=C(COC(=O)C(O)C(O)CN)C12OC1C1(C)C(=CC2=O)C(O)C(O)CC1C (centres undefined)	inactive	
CC(C)(C)C1CCN(C(=O)n2ncc(C(O)(c3ccccc3)c3ccccc3)n2)CC1	inactive	
O=c1[nH]c([C@@H]2CCCN2)nc2c1oc1ccc(Cl)cc12	inactive	

Compound	Potency	activity change, negative = cytotoxicity
CC(C)(O)C1CC(=O)C2(C)C(CCC3(C)C(c4ccoc4)OC(=O)C4OC432)C12CCC(=O)OC2 (centres undefined)	inactive	
C/C=C\NC(=O)C1NC(=O)C(CC(N)=O)NC(=O)C(NC(=O)C(=O)C(C)CC)Cc2ccc(O)c(c2)-c2cccc3c2NC(=O)C3(O)C1O (centres undefined)	4.47 µM (active)	
COc1ccc(CN2CCN(C(=O)CCNC(=O)c3ccc(C(C)(C)C)cc3)CC2)cc1	inactive	
Cc1ccccc1C(C(=O)NC1CCCCC1)N(C(=O)Cn1cnc2ccccc21)c1cccc(F)c1 (centres undefined)	inactive	
COc1c2c(c(C)c3c1C(=O)OC3)O[C@@]1(C)C[C@@H](OC(C)=O)[C@]34O[C@](OC)(CC[C@]3(C)[C@H]1C2)OC4(C)C	inactive	
CC(C)c1ccc(NC(=O)Cn2cnc3c2c(=O)n(C)c(=O)n3C)cc1	inactive	
Cc1ccc(N2CCN(S(=O)(=O)N3CCCCC3)CC2)c(C)c1	inactive	
COc1ccc(S(=O)(=O)Nc2cc(Cl)cc(Cl)c2OC)cc1N1CCNCC1	inactive	
O=C(NCCN1CCC(n2c(=O)[nH]c3ccccc32)CC1)c1cc2cc(F)ccc2[nH]1	inactive	
C=C1C(=O)OC2C1CCC1(C)C(O)CCC(=C)C21 (centres undefined)	inactive	
COc1ccc(C#Cc2ccc(C(=O)N3CCC[C@@H](CO)C3)cc2)cc1	inactive	
C#CCNCc1cc2cc(OCc3ccccc3)ccc2[nH]1	inactive	
CCS(=O)c1nc(-c2cccc(OCc3ccccc3)c2)cc(C(F)(F)F)n1 (centres undefined)	inactive	
COC(=O)C(Cc1ccc(OCCn2c(=O)sc3cc(C(=O)c4ccccc4)ccc32)cc1)C(=O)OC	inactive	
CCC/C=C/c1cc2c(C=O)c(O)c(CC=C(C)C)cc2o1	inactive	
O=C(NCc1ccccc1)c1ccc2c(=O)n(-c3cccc(C(F)(F)F)c3)c(=S)[nH]c2c1	inactive	
CCC(CC)C(=O)OC12C(OC(=O)C(C)C)C(C)C3(O)C(C=C(CO)CC4(O)C(=O)C(C)=CC43)C1C2(C)C (centres undefined)	inactive	
COc1ccc2cc(-c3cc(-c4cc(Cl)cc(Cl)c4)nn3C(C)c3ccc(C(=O)NCCC(=O)O)cc3)ccc2c1 (centres undefined)	inactive	
CC(C)[C@@H](c1ccc(C(F)(F)F)cc1CN(Cc1cc(C(F)(F)F)cc(C(F)(F)F)c1)c1nnn(C)n1)N1CCC(C(=O)O)CC1	inactive	
